Structures are written as SMILES. Screen size: about 1,400 compounds; about 350 (25%) were called active. Roughly 2% stayed inconclusive and do not appear here. Only a sample is shown. Results with a measured potency or affinity are listed apart. Values without a mark were called inactive. No rule for the calls is given here.

The nature of the experiment: inhibitors of Clostridioides difficile proliferation – 4-point retest, confirmation (AID 1224921).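 Also: plate controls were DMSO wells for no effect and levofloxacin 16 µg/mL wells for full effect.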 Conditions: Clostridioides difficile clinical isolate growth, OD600, 24 h, hits give low values; at 30 µM unless noted.
As to `C[C@H]1CN([C@@H](C)CO)C(=O)c2cc(C#CCN(C)C)cnc2O[C@@H]1CN(C)Cc1ccc(C(=O)O)cc1`, the max activity is -11.6% [at 1.95 µM]. Regarding `O=C(Nc1ccc(Cl)c(Cl)c1)N[C@@H]1CC[C@@H](CCn2cc(C3CCCCC3)nn2)O[C@@H]1CO`, the max activity was 30.5% [at 0.5 µM].

For the compound `COc1ccccc1CNC(=O)C[C@H]1C[C@@H]2c3cc(NC(=O)NC4CCCC4)ccc3O[C@@H]2[C@@H](CO)O1`, the max activity was 12.1%.

For `COc1cccc(C#Cc2ccc3c(c2)O[C@H](CN(C)C)[C@H](C)CN([C@@H](C)CO)S3(=O)=O)c1`, the max activity was -8.62% [at 1.95 µM].

Take `C[C@H]1CN([C@@H](C)CO)S(=O)(=O)c2ccc(C#Cc3ccccc3F)cc2O[C@@H]1CN(C)C`: the max activity is 20.5%. Regarding `CC(C)NC(=O)N(C)C[C@H]1Oc2cc(C#Cc3cccc(F)c3)ccc2S(=O)(=O)N([C@@H](C)CO)C[C@@H]1C`, the max activity was 30.3%. Turning to `C[C@@H]1CN([C@H](C)CO)S(=O)(=O)c2ccc(C#Cc3ccc(F)cc3)cc2O[C@@H]1CN(C)S(C)(=O)=O`, the max activity was -24% [at 1.95 µM].

For the compound `COc1cccc(C#Cc2ccc3c(c2)O[C@@H](CN(C)C)[C@H](C)CN([C@@H](C)CO)S3(=O)=O)c1`, the max activity is 41.9%.

On to `COc1cccc(C#Cc2ccc3c(c2)O[C@H](CN(C)C)[C@@H](C)CN([C@H](C)CO)S3(=O)=O)c1`, for which the max activity is 8.78%.

In the case of `C[C@@H]1CN([C@@H](C)CO)S(=O)(=O)c2ccc(C#Cc3cccc(F)c3)cc2O[C@@H]1CN(C)C`, the max activity was 8.04%. The result for `C[C@H](CO)N1C[C@H](C)[C@@H](CN(C)C)Oc2cc(C#Cc3ccc(F)cc3)ccc2S1(=O)=O` reads 18.3%. The result for `CCCN1C[C@@H](C)[C@@H](OC)CN(C)C(=O)c2cc(NC(=O)CC)ccc2OC[C@@H]1C` reads 8.06%; that for `C[C@H](CO)N1C[C@H](C)[C@H](CN(C)C(=O)Nc2cccc(F)c2)Oc2cc(C#CC3(O)CCCC3)ccc2S1(=O)=O`, 50.2%; that for `Cc1ccc(-c2ccc3c(c2)O[C@H](CN(C)Cc2cccnc2)[C@@H](C)CN([C@@H](C)CO)S3(=O)=O)cc1`, 36.5%. For the compound `CO[C@H]1CN(C)C(=O)c2ccc(NC(=O)c3cccc(F)c3)cc2OC[C@H](C)N(C(C)=O)C[C@@H]1C`, the max activity is -20.5%. The result for `COc1ccc(S(=O)(=O)N(C)C[C@@H]2Oc3ncc(-c4ccc(F)cc4)cc3C(=O)N([C@H](C)CO)C[C@@H]2C)cc1` reads -7.45%; that for `C[C@H](C(=O)N(C)C[C@H]1OCc2ccccc2-c2ccccc2C(=O)N([C@@H](C)CO)C[C@@H]1C)c1ccccc1`, -4.71% [at 0.5 µM]; that for `C[C@@H]1CN([C@H](C)CO)C(=O)c2cc(C#CCN(C)C)cnc2O[C@H]1CN(C)Cc1ccccc1F`, 24.5%. Turning to `NC(=O)[C@H]1[C@@H]2C(=O)O[C@@H](c3ccccc3)[C@@H](c3ccccc3)N2[C@@H](c2ccccc2OCCO)[C@]12C(=O)Nc1ccc(C#CC3(O)CCCCCC3)cc12`, the max activity was 16.8% [at 8 µM]. In the case of `COc1ccc(C#Cc2ccc3c(c2)[C@]2(C(=O)N3)[C@H](C(N)=O)[C@H]3C(=O)O[C@H](c4ccccc4)[C@H](c4ccccc4)N3[C@@H]2c2ccc(O)cc2)cc1` it was 23.8%. With `CC(=O)N(C)C[C@@H]1Oc2ncc(C#Cc3ccc(F)cc3)cc2C(=O)N([C@H](C)CO)C[C@@H]1C`, the max activity is 22.7%. For the compound `C[C@H]1CN([C@@H](C)CO)C(=O)c2cc(NC(=O)Nc3cccc4ccccc34)ccc2O[C@@H]1CN(C)S(=O)(=O)c1ccccc1`, the max activity was 37.2%. Regarding `CO[C@H]1CN(C)C(=O)c2cc(NS(C)(=O)=O)ccc2OC[C@H](C)N(Cc2ccccn2)C[C@@H]1C`, the max activity was 2.2%. As for `CO[C@H](CN(C)Cc1cc(F)ccc1F)[C@@H](C)CN(C(=O)Nc1ccc(F)cc1)[C@@H](C)CO`, the max activity is 21.5%. As for `C/C=C/[C@@H](CCn1cc(CCO)nn1)[Si](C)(C)c1ccc(OC)cc1`, the max activity is -14.8% [at 0.5 µM]. For `C[C@H](NC(=O)N(C)C[C@@H]1OCc2ccccc2-c2c(n(C)c3ccccc23)C(=O)N([C@@H](C)CO)C[C@H]1C)c1ccccc1`, the max activity was 26.5% [at 8 µM]. The result for `CN(C)CCCNC(=O)[C@H]1[C@H](CO)[C@H]2Cn3c(ccc(-c4cccc(F)c4)c3=O)[C@@H]1N2C` reads -8.59%. For `CNC[C@H]1Oc2cc(-c3ccccc3F)ccc2S(=O)(=O)N([C@H](C)CO)C[C@@H]1C`, the max activity is 14%. The result for `Cc1ccccc1-c1ccc2c(c1)O[C@@H](CN(C)Cc1ccncc1)[C@@H](C)CN([C@@H](C)CO)S2(=O)=O` reads 40.4%. As for `C/C=C/c1cnc2c(c1)C(=O)N([C@@H](C)CO)C[C@@H](C)[C@@H](CN(C)Cc1ccc(F)cc1)O2`, the max activity was 19.7%. As for `C[C@H](CO)N1C[C@H](C)[C@H](CN(C)Cc2ccc(C(=O)O)cc2)Oc2ncc(C#CCN(C)C)cc2C1=O`, the max activity is -7.61% [at 8 µM]. The result for `CO[C@@H]1CN(C)C(=O)c2ccc(NC(=O)c3nc4ccccc4s3)cc2OC[C@H](C)N(Cc2cccnc2)C[C@@H]1C` reads -17.1% [at 1.95 µM].

For the compound `CCCN1C[C@H](C)[C@@H](OC)CN(C)C(=O)c2cc(NC(=O)CC)ccc2OC[C@H]1C`, the max activity was -10.4% [at 0.5 µM]. As to `Cc1ccc(-c2ccc3c(c2)O[C@H](CN(C)Cc2ccncc2)[C@@H](C)CN([C@H](C)CO)S3(=O)=O)cc1`, the max activity was -11.4% [at 8 µM]. In the case of `CO[C@@H]1CN(C)C(=O)c2ccc(NC(=O)C3CC3)cc2OC[C@@H](C)N(Cc2cncnc2)C[C@@H]1C`, the max activity was -9.09% [at 1.95 µM]. Regarding `CCCC#Cc1ccc2c(c1)O[C@@H](CN(C)C(=O)c1ccccc1F)[C@@H](C)CN([C@@H](C)CO)S2(=O)=O`, the max activity is 23.4%. Regarding `C[C@@H]1CN([C@@H](C)CO)C(=O)Cc2cc(NC(=O)c3ccncc3)ccc2O[C@H]1CN(C)Cc1ccc(Cl)c(Cl)c1`, the max activity was 36.8% [at 8 µM].

As for `COc1ccc(CNC(=O)C[C@H]2CC[C@H](NC(=O)c3cccc(F)c3)[C@@H](CO)O2)cc1`, the max activity was -5.36% [at 1.95 µM]. `C[C@H]1CCCCO[C@H](CN(C)Cc2ccc3c(c2)OCO3)[C@@H](C)CN([C@@H](C)CO)C(=O)c2cc(NC(=O)Nc3ccc(F)cc3)ccc2O1`: the max activity was 29.6%. In the case of `O=C(NCCc1ccccc1)[C@@H]1[C@@H](CO)[C@@H]2Cn3c(cccc3=O)[C@H]1N2C(=O)C1CC1`, the max activity is -6.59%. In the case of `CCCN1C[C@H](C)[C@@H](OC)CN(C)C(=O)c2ccc(NC(=O)Nc3c(C)noc3C)cc2OC[C@H]1C` it was 6.66%; in that of `CO[C@H]1CN(C)C(=O)c2cc(NC(=O)Nc3ccc(Cl)cc3)ccc2OC[C@H](C)N(C(=O)Nc2c(C)noc2C)C[C@@H]1C`, -13% [at 8 µM]; in that of `Cc1ccc(-c2ccc3c(c2)O[C@H](CN(C)Cc2cccnc2)[C@@H](C)CN([C@H](C)CO)S3(=O)=O)cc1`, 31.7%. `CO[C@@H]1CN(C)C(=O)c2ccc(NS(=O)(=O)c3ccc(C)cc3)cc2OC[C@@H](C)N(C(=O)NC(C)C)C[C@H]1C`: the max activity was 14.4%. The result for `CCCN1C[C@H](C)[C@H](OC)CN(C)C(=O)c2cc(NC(=O)CC)ccc2OC[C@@H]1C` reads 7.21% [at 8 µM]. As for `O=C(C[C@@H]1C=C[C@@H](NC(=O)Cc2ccccn2)[C@H](CO)O1)NCCCN1CCOCC1`, the max activity was 2.76% [at 0.5 µM]. Turning to `CC(C)CC#Cc1ccc2c(c1)O[C@@H](CN(C)Cc1ccncc1)[C@H](C)CN([C@@H](C)CO)S2(=O)=O`, the max activity was 29.7%. For the compound `COc1ccc(-c2ccc([C@@H]3[C@@H](CO)N(C(=O)C4CCCC4)[C@H]3C#N)cc2)cc1`, the max activity was 25% [at 7.5 µM]. As to `CCCC(=O)Nc1ccc2c(c1)C(=O)N(C)C[C@H](OC)[C@H](C)CN(Cc1ccc(F)cc1)[C@@H](C)CO2`, the max activity is 17.3%. In the case of `C[C@@H]1CN([C@H](C)CO)C(=O)c2cc(C#Cc3ccccc3F)cnc2O[C@@H]1CN(C)C(=O)C1CCOCC1` it was 17.1%.

Consider `CC(=O)N(C)C[C@H]1Oc2ncc(C#Cc3ccccc3F)cc2C(=O)N([C@@H](C)CO)C[C@@H]1C`, for which the max activity is 60.6%. For `COc1cccc(C#Cc2cnc3c(c2)C(=O)N([C@@H](C)CO)C[C@H](C)[C@@H](CN(C)C)O3)c1`, the max activity is -9.5% [at 1.95 µM]. Regarding `COc1cccc(C#Cc2cnc3c(c2)C(=O)N([C@H](C)CO)C[C@@H](C)[C@H](CN(C)C)O3)c1`, the max activity was 6.76%.

Regarding `CCNC(=O)C[C@H]1C=C[C@H](NS(=O)(=O)c2ccc(F)cc2)[C@H](CO)O1`, the max activity was -12%. With `O=C(C[C@@H]1C[C@H]2c3cc(NC(=O)Nc4ccc(C(F)(F)F)cc4)ccc3O[C@H]2[C@@H](CO)O1)NCc1ccc2c(c1)OCO2`, the max activity is -23.2% [at 8 µM]. For the compound `CO[C@@H]1CN(C)C(=O)c2ccc(NS(=O)(=O)c3ccccc3C)cc2OC[C@@H](C)N(S(C)(=O)=O)C[C@H]1C`, the max activity is -12.6% [at 8 µM]. In the case of `C[C@@H]1CN([C@@H](C)CO)S(=O)(=O)c2ccc(C#Cc3ccc(F)cc3)cc2O[C@@H]1CN(C)C(=O)NC1CCCCC1` it was -4.75% [at 8 µM]. As to `C[C@@H]1CN([C@@H](C)CO)C(=O)c2cc(NS(=O)(=O)c3ccc(Cl)cc3)ccc2O[C@@H]1CN(C)Cc1ccccc1`, the max activity was 18.9%.

Values taken from PubChem BioAssay AID1224921 (Broad Institute, 2016).
